Results reported in PubChem BioAssay AID1159580 (chemical genetic matrix, 2015).
Where “and” joins values, the source holds several entries; their conditions need not be identical. Identical values can stand only once. The whole screen tested about 5,500 compounds, of which about 2,000 (36%) were called active. Inconclusive results (about 18%) are left out. Cut-off read from the data, not from the text of the source: active = normalized growth mostly below about 0.91 (no sharp cut-off); inconclusive = no clear call, values can overlap the other calls; inactive = mostly above about 0.92. The list shows a part of the results.

Assay: chemical genetic growth profiling, strain panel (AID 1159580);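 note: tested at 20 µM; growth read once vehicle control cultures reached saturation at 30 °C; 1 = growth at the plate median or of vehicle wells; lower values mean less growth of the strain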
Conditions: S. cerevisiae deletion strains, growth OD

Measured: normalized growth

O=C1c2c(O)cccc2Cc2cccc(O)c21
active: locus YOR270C, strain vph1, active compounds read low 0.755 | locus YPL051W, strain arl3, active compounds read low 0.914
inactive: locus YAL013W, strain DEP1, active compounds read low 1.04 | locus YAL021C, strain ccr4, active compounds read low 0.958 | locus YAL026C, strain drs2, active compounds read low 0.988 | locus YAL030W, strain snc1, active compounds read low 0.986 | locus YBL061C, strain skt5, active compounds read low 1 | locus YBR009C, strain hhf1, active compounds read low 0.997 | locus YBR021W, strain FUR4, active compounds read low 1 | locus YBR023C, strain chs3, active compounds read low 0.988 | locus YBR171W, strain sec66, active compounds read low 0.975 | locus YBR229C, strain ROT2, active compounds read low 0.998 | locus YBR231C, strain swc5, active compounds read low 0.981 | locus YBR279W, strain paf1, active compounds read low 0.966 | locus YCL011C, strain gbp2, active compounds read low 0.973 | locus YCL016C, strain dcc1, active compounds read low 1.03 | locus YCL029C, strain bik1, active compounds read low 0.992 | locus YCL061C, strain MRC1, active compounds read low 0.978 | locus YCL069W, strain vba3, active compounds read low 1.01 | locus YCR088W, strain abp1, active compounds read low 1.01 | locus YDL005C, strain med2, active compounds read low 0.978 | locus YDL035C, strain GPR1, active compounds read low 1.02 | locus YDL040C, strain nat1, active compounds read low 0.999 | locus YDL074C, strain BRE1, active compounds read low 1.04 | locus YDL101C, strain DUN1, active compounds read low 1.01 | locus YDL134C, strain PPH21, active compounds read low 1.02 | locus YDL185W, strain tfp1, active compounds read low 0.999 | locus YDL192W, strain arf1, active compounds read low 0.994 | locus YDR001C, strain nth1, active compounds read low 0.988 | locus YDR069C, strain doa4, active compounds read low 0.946 | locus YDR101C, strain arx1, active compounds read low 0.99 | locus YDR137W, strain rgp1, active compounds read low 0.848 | locus YDR159W, strain sac3, active compounds read low 0.982 | locus YDR162C, strain NBP2, active compounds read low 1.03 | locus YDR195W, strain ref2 1.11 | locus YDR297W, strain sur2, active compounds read low 1.01 | locus YDR318W, strain mcm21, active compounds read low 0.994 | locus YDR334W, strain swr1, active compounds read low 0.936 | locus YDR335W, strain msn5, active compounds read low 0.999 | locus YDR388W, active compounds read low 0.992 | locus YDR392W, strain spt3, active compounds read low 0.986 | locus YDR502C, strain sam2, active compounds read low 1.01 | locus YEL003W, strain gim4, active compounds read low 1.03 | locus YEL037C, strain rad23, active compounds read low 1 | locus YEL061C, strain CIN8 (second series), active compounds read low 0.986 | locus YEL061C, strain CIN8, active compounds read low 1 | locus YER015W, strain faa2, active compounds read low 1.01 | locus YER016W, strain bim1, active compounds read low 1.01 | locus YER110C, active compounds read low 0.997 | locus YER111C, strain swi4, active compounds read low 1.01 | locus YER155C, strain BEM2 (second series), active compounds read low 0.957 | locus YER155C, strain BEM2, active compounds read low 0.997 | locus YER167W, strain BCK2, active compounds read low 1 | locus YFR010W, strain ubp6, active compounds read low 0.957 | locus YGL078C, strain dbp3, active compounds read low 0.992 | locus YGL086W, strain mad1, active compounds read low 1 | locus YGL167C, strain pmr1, active compounds read low 0.962 | locus YGL173C, strain kem1, active compounds read low 0.996 | locus YGL227W, strain vid30, active compounds read low 0.976 | locus YGL240W, strain doc1, active compounds read low 0.985 | locus YGL248W, strain PDE1, active compounds read low 1.02 | locus YGL253W, strain hxk2, active compounds read low 0.963 | locus YGR078C, strain PAC10, active compounds read low 1.03 | locus YGR135W, strain pre9, active compounds read low 0.999 | locus YGR252W, strain gcn5, active compounds read low 1.02 | locus YHR013C, strain ard1, active compounds read low 1 | locus YHR027C, strain rpn1, active compounds read low 0.976 | locus YHR030C, strain SLT2, active compounds read low 1.01 and 1.06 | locus YHR079C, strain IRE1 (second series), active compounds read low 0.994 | locus YHR079C, strain IRE1, active compounds read low 1.08 | locus YHR094C, strain hxt1, active compounds read low 0.993 | locus YHR129C, strain ARP1, active compounds read low 1.01 | locus YHR142W, strain chs7, active compounds read low 1.02 | locus YHR200W, strain rpn10, active compounds read low 1 | locus YIL066C, strain RNR3, active compounds read low 1.02 | locus YIL073C, strain SPO22, active compounds read low 1.03 | locus YIL125W, strain kgd1, active compounds read low 1 | locus YIR030C, strain dcg1, active compounds read low 0.992 | locus YJL092W, strain hpr5, active compounds read low 1.01 | locus YJL095W, strain BCK1 (second series), active compounds read low 0.967 | locus YJL095W, strain BCK1, active compounds read low 1.05 and 1.06 | locus YJL115W, strain asf1, active compounds read low 0.982 | locus YJL129C, strain trk1, active compounds read low 1.05 | locus YJL134W, strain LCB3, active compounds read low 1.01 | locus YJL154C, strain vps35, active compounds read low 0.988 | locus YJL164C, strain tpk1, active compounds read low 1.02 | locus YJL166W, strain qcr8, active compounds read low 0.984 | locus YJL168C, strain set2, active compounds read low 0.99 | locus YJL187C, strain SWE1 (second series), active compounds read low 1.02 | locus YJL187C, strain SWE1, active compounds read low 1 | locus YJR043C, strain POL32, active compounds read low 1.06 | locus YJR066W, strain TOR1, active compounds read low 0.994 | locus YJR075W, strain HOC1, active compounds read low 1.03 | locus YKL009W, strain mrt4, active compounds read low 1.01 | locus YKL068W, active compounds read low 0.99 | locus YKL085W, strain MDH1 (second series), active compounds read low 0.994 | locus YKL085W, strain MDH1, active compounds read low 0.994 | locus YKL160W, strain elf1, active compounds read low 1 | locus YKR001C, strain vps1, active compounds read low 1.01 | locus YKR026C, strain gcn3, active compounds read low 0.991 | locus YKR091W, strain srl3, active compounds read low 0.985 | locus YLL001W, strain dnm1, active compounds read low 1 | locus YLL026W, active compounds read low 1 | locus YLL041C, strain sdh2, active compounds read low 0.997 | locus YLR027C, strain aat2, active compounds read low 1.03 | locus YLR039C, strain RIC1, active compounds read low 1.24 | locus YLR058C, strain SHM2, active compounds read low 1.01 | locus YLR102C, strain apc9, active compounds read low 0.995 | locus YLR113W, strain HOG1, active compounds read low 1.13 | locus YLR221C, strain rsa3, active compounds read low 0.985 | locus YLR258W, strain gsy2, active compounds read low 0.976 | locus YLR262C, strain YPT6 (second series), active compounds read low 0.862 | locus YLR262C, strain YPT6, active compounds read low 1.28 | locus YLR268W, strain sec22, active compounds read low 1.02 | locus YLR320W, strain mms22, active compounds read low 0.996 | locus YLR330W, strain CHS5, active compounds read low 1 | locus YLR342W, strain FKS1 (second series), active compounds read low 1.01 | locus YLR342W, strain FKS1, active compounds read low 0.996 | locus YLR357W, strain rsc2, active compounds read low 0.921 | locus YLR370C, strain arc18, active compounds read low 0.985 | locus YLR371W, strain rom2, active compounds read low 1 | locus YLR384C, strain iki3, active compounds read low 0.974 | locus YLR418C, strain cdc73, active compounds read low 1.11 | locus YML016C, strain PPZ1, active compounds read low 1 | locus YML032C, strain rad52, active compounds read low 0.996 | locus YML120C, strain ndi1, active compounds read low 1.02 | locus YML124C, strain tub3, active compounds read low 0.988 | locus YMR058W, strain fet3, active compounds read low 0.999 | locus YMR078C, strain ctf18, active compounds read low 0.999 | locus YMR125W, strain sto1, active compounds read low 0.988 | locus YMR129W, active compounds read low 0.995 | locus YMR205C, strain PFK2, active compounds read low 1.03 | locus YMR223W, strain ubp8, active compounds read low 1 | locus YMR231W, strain pep5, active compounds read low 0.976 | locus YMR263W, strain SAP30, active compounds read low 1.02 | locus YMR307W, strain GAS1, active compounds read low 0.997 | locus YNL067W, strain RPL9B, active compounds read low 1.04 | locus YNL071W, strain lat1, active compounds read low 1.02 | locus YNL183C, strain NPR1, active compounds read low 1 | locus YNL209W, strain ssb2, active compounds read low 1 | locus YNL233W, strain BNI4, active compounds read low 1.05 | locus YNL248C, strain rpa49, active compounds read low 0.906 | locus YNL250W, strain rad50, active compounds read low 0.99 | locus YNL271C, strain bni1, active compounds read low 0.989 | locus YNL298W, strain CLA4, active compounds read low 0.985 | locus YNL307C, strain MCK1, active compounds read low 1.01 | locus YNL322C, strain KRE1 (second series), active compounds read low 0.988 | locus YNL322C, strain KRE1, active compounds read low 1 | locus YNR049C, strain mso1, active compounds read low 1.01 | locus YNR052C, strain pop2, active compounds read low 0.993 | locus YOL012C, strain htz1 0.791 | locus YOL147C, strain pex11, active compounds read low 0.997 | locus YOR001W, strain rrp6, active compounds read low 0.979 | locus YOR061W, strain CKA2, active compounds read low 1.01 | locus YOR069W, strain VPS5, active compounds read low 1.01 | locus YOR070C, strain gyp1, active compounds read low 1.03 | locus YOR080W, strain dia2, active compounds read low 1 | locus YOR083W, strain WHI5, active compounds read low 0.954 | locus YOR106W, strain vam3, active compounds read low 0.898 | locus YOR136W, strain idh2, active compounds read low 0.993 | locus YOR144C, strain elg1, active compounds read low 0.996 | locus YOR184W, strain ser1, active compounds read low 1.02 | locus YOR231W, strain MKK1, active compounds read low 1.07 | locus YOR265W, strain rbl2, active compounds read low 0.996 | locus YOR290C, strain snf2, active compounds read low 1.02 | locus YOR316C, strain cot1, active compounds read low 0.997 | locus YPL078C, strain atp4, active compounds read low 1.01 | locus YPL106C, strain sse1, active compounds read low 0.919 | locus YPL240C, strain hsp82, active compounds read low 0.991 | locus YPL256C, strain CLN2, active compounds read low 1.17 | locus YPR119W, strain clb2, active compounds read low 0.988 | locus YPR141C, strain kar3, active compounds read low 0.993 | locus YPR163C, strain tif3, active compounds read low 0.997 | locus YPR167C, strain met16, active compounds read low 1 | strain wtn01, active compounds read low 0.999
